Laboratory results: PubChem BioAssay (EPA / NIEHS)
Results filed as inconclusive are left out. Activity calls are given as the source filed them. Rule for the calls: active = hit-call score of the fitted dose curve at least 0.9, where 1 is the maximum; inconclusive = response in the unintended direction; inactive = score below 0.9.

Experiment: ACEA_ER_AUC_viability: ACEA Biosciences xCELLigence Real-Time Cell Analysis on Estrogen Receptor Agonism for Viability (AID 2283782);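 note: continuous compound exposure with impedance area under curve over 80 h; hit means loss of impedance signal meaning reduced cell growth or viability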
Description: ACEA_ER is a cell-based, single-readout assay that uses T47D, a human breast cell line, with measurements taken at 80 hours after chemical dosing in a 96-well plate, although TO2 (mc0.srcf) used a 384-well plate. Differences in plate size can be ignored given data normalization.ACEA_ER_AUC_viability is one of two assay component(s) measured or calculated from the ACEA_ER assay. It is designed to make measurements of real-time cell-growth kinetics, a form of growth reporter, as detected with electrical impedance signals by Real-Time Cell Electrode Sensor (RT-CES) technology.Data from the assay component ACEA_ER_AUC_viability was analyzed in the positive analysis fitting direction relative to DMSO as the negative control and baseline of activity. Using a type of growth reporter, loss-of-signal activity can be used to understand changes in the viability. Furthermore, this assay endpoint can be referred to as a secondary readout, because this assay has produced multiple assay endpoints where this one serves a viability function. To generalize the intended target to other relatable targets, this assay endpoint is annotated to the cell cycle intended target family, where the subfamily is cytotoxicity.
The xCELLigence system Multi-E-Plate stations were used to measure the time-dependent response to chemicals. Each compound was tested in an eight-point, 1:4 serial dilution series starting at a maximum final concentration of 100 uM. A maximum starting concentration of 0.5% DMSO was present in the 100 uM chemical samples and was diluted along with the test article dilution series. The screen was performed in biological duplicate using two separate, 96-well, E-Plates 96 for each dilution series (n = 2). Positive controls (MG132 and E2) and a negative control (assay media) were tested in quadruplicate on each testing plate. Then, 0.5% and 0.125% DMSO were tested in duplicates in each plate to serve as solvent controls for the 2 highest concentrations of testing compounds: 100 uM and 25 uM. Reference compounds were tested with 8 concentrations with 1:5 serial dilutions. All screening was carried out by ACEA Biosciences, Inc. (San Diego, CA). T-47D cells purchased from ATCC were maintained in RPMI1640 media supplemented with 10% characterized fetal bovine serum (FBS). Before screening, T-47D cells were preconditioned in assay medium: phenol red-free RPMI1640 supplemented with 10% charcoal-stripped FBS. Cells were then detached and seeded in E-Plates 96 in assay medium. After overnight monitoring of growth once every hour, compounds were added to […] cells and remained in the medium until the end of the experiment. Cellular responses were then recorded once every 5 min for the first 5 h, and once every hour for an additional 100 h.

Row | Structure (SMILES) | outcome | AC50
1 | O=C1NC(=O)C2CC=CCC12 (stereo not given) | inactive | –
2 | Clc1ccccn1 | inactive | –
3 | CCCCCCCCCC/C=C/C1CC(=O)OC1=O (stereo not given) | – | 64.1 µM (active)
4 | NCc1ccccc1 | – | 50 µM (active)
5 | O=C(OCc1ccccc1)c1ccccc1 | – | 76.8 µM (active)
6 | CCC(C)(CCC(C)C)C(=O)O (stereo not given) | inactive | –
7 | CN(C)c1ccc(C(c2ccccc2)c2ccc(N(C)C)cc2)cc1 | – | 75.8 µM (active)
8 | COc1ccc(COC=O)cc1 | inactive | –
9 | N#CCN(CC#N)CCN(CC#N)CC#N | inactive | –
10 | c1ccc(CNc2ncnc3nc[nH]c23)cc1 | inactive | –
11 | CC(C)=CCOC(=O)c1ccccc1 | – | 50 µM (active)
12 | O=C(O)c1cc(Cl)cc(Cl)c1O | inactive | –
13 | O=C(O)Cc1c[nH]c2ccccc12 | inactive | –
14 | CO[Si](CCCNCCN)(OC)OC | inactive | –
15 | O=S(=O)(O)c1cccc2ccccc12 | inactive | –
16 | CC(C)(C)C(=O)C(=O)O | inactive | –
17 | CCCCC(CC)COC(=O)CS (stereo not given) | inactive | –
18 | O=C(Oc1ccccc1)c1ccccc1 | inactive | –
19 | CC1=CCCC(C)(C)C12CCC(C)O2 (stereo not given) | – | 60.7 µM (active)
20 | CC/C=C\CC1=C(C)CCC1=O | – | 92.5 µM (active)

Row | Structure (SMILES) | outcome | AC50
21 | CCCCCCCCCCC1CO1 (stereo not given) | – | 32.9 µM (active)
22 | COc1c2occc2cc2ccc(=O)oc12 | inactive | –
23 | C=C(C)C(=O)OCCNC(C)(C)C | inactive | –
24 | CCC(=O)OCc1ccc(OC)cc1 | – | 39.9 µM (active)
25 | C/C=C(\C)C(=O)OCC/C=C\CC | inactive | –
26 | CCO[Si](OCC)(OCC)c1ccccc1 | inactive | –
27 | CCOC(=O)c1ccccc1 | – | 50 µM (active)
28 | CN(C)CCCNCCC#N | inactive | –
29 | CCO[Si](CCCN)(OCC)OCC | inactive | –
30 | CN1CCCC1 | inactive | –
31 | O=C(O)CCCc1c[nH]c2ccccc12 | inactive | –
32 | COC(=O)/C=C\C(=O)OC | – | 76.9 µM (active)
33 | CC[N+](CC)(CC(=O)Nc1c(C)cccc1C)Cc1ccccc1 | inactive | –
34 | CCCCCCC1CCC(=O)O1 (stereo not given) | inactive | –
35 | CC(C)(Oc1ccc(Cl)cc1)C(=O)O | – | 50 µM (active)
36 | C=CCOC(=O)C(=C)C | inactive | –
37 | CCCC/C=C/CCCCO | – | 50 µM (active)
38 | CN(C)CCC(c1ccc(Cl)cc1)c1ccccn1 (stereo not given) | inactive | –
39 | CCCCCCCCCCCCCC | inactive | –
40 | CCCCCCOC(=O)CCCCCCCC(=O)OCCCCCC | – | 50 µM (active)
